Some test systems named below: SR leukemia; RPMI-8226 leukemia; OVCAR-8 ovarian; OVCAR-5 ovarian; OVCAR-4 ovarian; SK-OV-3 ovarian; IGROV1 ovarian; OVCAR-3 ovarian; HS 578T breast; NCI/ADR-RES ovarian; T-47D breast; BT-549 breast; MDA-MB-435 melanoma; SW-620 colon; MCF7 breast; HCT-116 colon; HCC-2998 colon; KM12 colon.
Holding throughout (test): NCI-60 one-dose screen, 48 h (100 = growth as untreated, 0 = no growth, -100 = all killed)
Holding throughout (details): 10 µM unless noted

Our source for the growth values is PubChem BioAssay (NCI).

Compounds without any hit were thinned out: in the full panel of roughly 83,000, 20% have a hit.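 The test compound was applied at a single concentration to cells in 96-well plates for 48 hours, and percent growth was recorded.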 Values without a mark were called inactive. Calls of active or inactive are those of the source. The calls were made as follows: active = growth percent below 10; inactive = the rest.

As to `Cc1ccc(-c2nc(C(Cl)Cl)nc3cc(C)nn23)cc1`, the growth is 9.7% (active) in the assay on SR leukemia; 33.4% in the assay with RPMI-8226 leukemia; 14.7% in the assay on OVCAR-8 ovarian; 2.16% (active) in the assay with OVCAR-5 ovarian; -21.5% (active) in the assay on OVCAR-4 ovarian; -12.7% (active) in the assay with SK-OV-3 ovarian. Moreover, the growth is 6.31% (active) in the assay on IGROV1 ovarian; -24.3% (active) in the assay with OVCAR-3 ovarian; -11.4% (active) in the assay with HS 578T breast; 6.39% (active) in the assay with NCI/ADR-RES ovarian; 40.9% with T-47D breast; 55.5% in the assay on BT-549 breast. The growth in the assay on MDA-MB-435 melanoma is 12%; in the assay on SW-620 colon, -28.5% (active); with MCF7 breast, 20.6%; in the assay on HCT-116 colon it was 6.95% (active); in the assay on HCC-2998 colon it was -69.3% (active); in the assay on KM12 colon it was -9.44% (active).

For `Oc1c(I)cc(-c2nc3ccccc3s2)cc1CN(Cc1ccccn1)Cc1ccccn1`, the growth in the assay with SR leukemia was 6.31% (active); in the assay with RPMI-8226 leukemia it was 15.2%; with OVCAR-8 ovarian, 10.9%; in the assay with OVCAR-5 ovarian, 49.7%; with OVCAR-4 ovarian, 31.9%; in the assay on SK-OV-3 ovarian it was 18.5%. The growth in the assay on IGROV1 ovarian is 5.99% (active); in the assay with OVCAR-3 ovarian it was 31.5%; in the assay with HS 578T breast, 46.8%; with NCI/ADR-RES ovarian, -2.29% (active); in the assay with T-47D breast, 17%; with BT-549 breast it was 22%. Besides, the growth with MDA-MB-435 melanoma was 33.3%; with SW-620 colon it was 21.3%; with MCF7 breast, 13.7%; in the assay with HCT-116 colon, 16.1%; in the assay on HCC-2998 colon it was 9.25% (active); in the assay on KM12 colon, 28.4%.

For the compound `CCOC(=O)C1=C(c2ccccc2)N=c2s/c(=C/c3ccc(Br)cc3)c(=O)n2C1c1ccc(O)cc1` (centres undefined), the growth is 54.8% with SR leukemia; 74.1% with RPMI-8226 leukemia; 89.2% in the assay with OVCAR-8 ovarian; 105% in the assay on OVCAR-5 ovarian; 75.1% in the assay with OVCAR-4 ovarian; 104% with SK-OV-3 ovarian. Besides, the growth is 93.1% with IGROV1 ovarian; 86.1% in the assay on OVCAR-3 ovarian; 84.4% with HS 578T breast; 99.5% in the assay with NCI/ADR-RES ovarian; 69.7% in the assay on T-47D breast; 95.3% in the assay on BT-549 breast. Besides, the growth is 96% in the assay on MDA-MB-435 melanoma; 94.6% in the assay with SW-620 colon; 77.1% in the assay with MCF7 breast; 82.3% in the assay with HCT-116 colon; 105% with HCC-2998 colon; 84.4% with KM12 colon.

For the compound `COc1ccc2nc3ccccc3c(NCc3ccc(F)cc3)c2c1`, the growth in the assay on SR leukemia is -1.12% (active); with RPMI-8226 leukemia, -43% (active); in the assay with OVCAR-8 ovarian, 19.4%; in the assay with OVCAR-5 ovarian, 18.1%; in the assay with OVCAR-4 ovarian it was 13.6%; in the assay on SK-OV-3 ovarian it was 37.9%. Further, the growth in the assay on IGROV1 ovarian is 8.15% (active); with OVCAR-3 ovarian, 31.2%; in the assay on HS 578T breast it was 26.1%; in the assay with NCI/ADR-RES ovarian, 15.1%; in the assay with T-47D breast, 36.5%; with BT-549 breast, 35%. Besides, the growth in the assay with MDA-MB-435 melanoma is 23.9%; in the assay on SW-620 colon, 14.7%; in the assay on MCF7 breast, -27.7% (active); in the assay on HCT-116 colon it was 8.89% (active); in the assay with HCC-2998 colon it was -77.6% (active); with KM12 colon, 28.7%.

As to `COc1cc(/C=C/c2cc(/C=C/c3ccc(O)c(OC)c3)n(C(=O)Nc3ccc(F)cc3)n2)ccc1O`, the growth with SR leukemia was 2.53% (active); in the assay with RPMI-8226 leukemia it was 3.32% (active); with OVCAR-8 ovarian, 0.475% (active); in the assay on OVCAR-5 ovarian, 31.3%; in the assay on OVCAR-4 ovarian it was 35.5%; with SK-OV-3 ovarian, -18.7% (active). For the same compound, the growth in the assay on IGROV1 ovarian is 17.4%; in the assay on OVCAR-3 ovarian, 3.89% (active); in the assay with HS 578T breast, 20%; in the assay with NCI/ADR-RES ovarian it was 27.9%; in the assay with T-47D breast, 31.1%; in the assay on BT-549 breast, -8.33% (active). The growth was -2.32% (active) in the assay with MDA-MB-435 melanoma; 10.5% with SW-620 colon; 9.49% (active) in the assay with MCF7 breast; 4.95% (active) in the assay with HCT-116 colon; 6.92% (active) with HCC-2998 colon; 2.44% (active) with KM12 colon.

For the compound `Clc1ccc(-c2cn3ccsc3n2)c(Cl)c1Cl`, the growth is 49.9% in the assay on SR leukemia; 67.5% in the assay on RPMI-8226 leukemia; 95.7% in the assay with OVCAR-8 ovarian; 88.5% in the assay on OVCAR-5 ovarian; 74.1% in the assay with OVCAR-4 ovarian; 118% with SK-OV-3 ovarian. In addition, the growth was 77.2% in the assay on IGROV1 ovarian; 93.3% in the assay with OVCAR-3 ovarian; 84.3% in the assay with HS 578T breast; 99.6% in the assay on NCI/ADR-RES ovarian; 31.7% in the assay with T-47D breast; 86.3% in the assay on BT-549 breast. Moreover, the growth in the assay with MDA-MB-435 melanoma is 96.6%; in the assay with SW-620 colon, 96.8%; in the assay with MCF7 breast, 0.866% (active); with HCT-116 colon, 91.7%; in the assay with HCC-2998 colon it was 92.5%; in the assay on KM12 colon, 98.1%.

Take `Nc1c(C(=O)Nc2ccncc2)sc2nc3c(cc12)CCCCC3`: the growth was 43.6% in the assay with SR leukemia; 47.2% with RPMI-8226 leukemia; 65.2% in the assay on OVCAR-8 ovarian; 83.4% in the assay on OVCAR-5 ovarian; 55.8% with OVCAR-4 ovarian; 75.8% with SK-OV-3 ovarian. The growth with IGROV1 ovarian was 98.9%; with OVCAR-3 ovarian it was 88.9%; with HS 578T breast it was 85.1%; with NCI/ADR-RES ovarian, 75.5%; in the assay on T-47D breast, 25.7%; in the assay on BT-549 breast, 50.4%. The growth in the assay on MDA-MB-435 melanoma was 67%; in the assay with SW-620 colon it was 105%; in the assay on MCF7 breast it was 58.5%; in the assay with HCT-116 colon, 66.4%; in the assay on HCC-2998 colon it was 85.3%; with KM12 colon it was 75.6%.

Regarding `COc1ccc(C2=NN(C(C)=O)C(c3ccc(Oc4ccnc5cc(Cl)ccc45)c(OC)c3)C2)cc1` (centres undefined), the growth was 74.4% in the assay with SR leukemia; 77.1% with RPMI-8226 leukemia; 24% in the assay with OVCAR-8 ovarian; 84.4% in the assay on OVCAR-5 ovarian; -17.2% (active) with OVCAR-4 ovarian; 24.5% in the assay on SK-OV-3 ovarian. The growth with IGROV1 ovarian was 79.7%; in the assay on OVCAR-3 ovarian it was 37.1%; in the assay on HS 578T breast, 58.9%; in the assay on NCI/ADR-RES ovarian, 44.7%; with T-47D breast, 16.2%; in the assay with BT-549 breast it was 79.5%. The growth with MDA-MB-435 melanoma is 57%; in the assay on SW-620 colon, 74.3%; in the assay with MCF7 breast it was 37.6%; in the assay on HCT-116 colon, 25%; in the assay on HCC-2998 colon, 57.2%; in the assay with KM12 colon it was 72.9%.
